# The campaign covered roughly 1,500 compounds. About 430 (29%) were called active. The rule behind the calls is not given here. These entries were drawn from the full list. Measured potencies and affinities stand elsewhere.
# Experiment: insulin secretion activators without glucose, dose response, counter-screen for glucose-dependent insulin secretion activators, cell-based, INS-1E, Gaussia luciferase, luminescence, cherry-pick (AID 977606)
# Conditions: INS-1E Gaussia luciferase insulin secretion, no glucose, 100% = twice neutral-control luminescence; series mostly up to 35 µM
row,SMILES,outcome
1,CCOc1ccccc1Nc1cc2n(c(=O)n1)CCc1cc(OC)c(OC)cc1-2,inactive
2,COC(=O)c1cccc(-n2c(=O)n(Cc3ccccc3)c(=O)c3[nH]cnc32)c1C,inactive
3,O=C(O)c1ccc(S(=O)(=O)N2CCC3(CC2)CC(=O)c2ccccc2O3)cc1,inactive
4,CCOC(=O)c1c(C)[nH]c(C(=O)COC(=O)c2cnccn2)c1C,inactive
5,COc1ccc(N/C=C/C(=O)c2ccc(Cl)cc2)cc1,inactive
6,CCOc1ncccc1C(=O)Nc1ccc(S(=O)(=O)Nc2nc(C)cc(C)n2)cc1,inactive
7,COc1cc2ccc(CC(=O)O)cc2cc1OC,inactive
8,C[C@H](O)[C@@H]1CN2CCc3ccc(-c4ccc5c(c4)OCO5)cc3[C@@H]2C[C@@H]1N(C)C(=O)c1cccc(Cl)c1,inactive
9,CC(O)c1nc2ccc(Cc3ccc4nc(C(C)O)[nH]c4c3)cc2[nH]1 (stereo not given),inactive
10,Cc1ccc(-c2csc(NC(=O)CCCc3cccs3)n2)cc1,inactive
11,O=C(Cc1csc(NC(=O)c2ccccc2)n1)NO,inactive
12,CCc1c(C(=O)Nc2ccc(C)c(C)c2)[nH]c(C)c1C(C)=O,inactive
13,CC(=O)Nc1ccc(-c2ccnc3c2CC(C)(C(=O)Nc2cccc(OC(F)(F)F)c2)O3)cc1 (stereo not given),inactive
14,CCSc1ncnc2c(C#N)c3n(c12)CCCCC3,inactive
15,CN1CCCC1CCNC1C2CC3CC(C2)CC1C3 (stereo not given),inactive
16,Cc1c(C(=O)N(C)CCc2cnn(C)c2)oc2c(F)cccc12,inactive
17,COC(=O)C[C@@H]1OC[C@H](C(C)C)N1S(=O)(=O)c1ccc(C)cc1,inactive
18,Cc1ccc(-n2nc3c(c2NC(=O)C2CC2)CS(=O)(=O)C3)cc1,inactive
19,CCc1cc(=O)oc2c(CNCc3ccc(OC)cc3OC)c(O)c(Cl)cc12,inactive
20,COc1ccc(S(=O)(=O)N2CCCCC2)cc1NC(=O)C1CCCC1,inactive
21,CN1CCN(c2ccc(NC(=O)c3ccc(Oc4ccccc4)cc3)cc2)CC1,inactive
22,N#Cc1cnn2c(C(F)(F)F)cc(-c3ccccc3)nc12,inactive
23,CCCCc1nnc2c(N(C)S(=O)(=O)c3ccccc3)nc3ccccc3n12,inactive
24,O=C(CCn1nc(-c2ccc(Cl)cc2)ccc1=O)NCCCN1CCCCCC1,inactive
25,Cc1cc(-c2ccc(Cl)cc2)n2nc(C)cc2n1,inactive
26,COc1ccc(-n2c3c(c(=O)[nH]c2=O)C(NS(=O)(=O)c2ccc(Cl)cc2)(C(F)(F)F)C(=O)N3)cc1 (stereo not given),inactive
27,CCOc1cccc2cc(C(=O)Nc3cc(C)on3)c(=O)oc12,inactive
28,O=C(NCCc1ccccc1)c1cc(-c2ccc3c(c2)OCO3)on1,inactive
29,CCOc1ccc(CCNC(=O)c2cc(C)on2)cc1OCC,inactive
30,CC(=O)Cc1nsc(NC(=O)c2ccc(-c3cccc(Cl)c3)o2)n1,inactive
